{"source": "ChEMBL document CHEMBL3988442", "about": "“University of Dundee, Small-Polar-MMV Screening Library” (2021)", "note": "Hit rate of the full screen: of about 48,000 compounds, about 13,000 (27%) showed an effect of 50% or more. The list shows a part of the results."}
{"system": "Wolbachia pipientis", "assay": "Anti-Wolbachia Cell-Based Screen", "type": "functional", "set-up": "scale not given: in the data most compounds retested in dose-response had high values", "conditions": "5 µM", "units": {"Percent Effect": "%"}}
{"smiles": "Cc1n[nH]c(CCC(=O)N2CCOC(Cc3ccc(F)cc3)C2)c1C", "note": "(stereo unspecified)", "Percent Effect": 14.83}
{"smiles": "CCn1nc(C)c2ncnc(NCCCN3CCOCC3)c21", "Percent Effect": 9.832}
{"smiles": "O=C(C1CCC1)N1CCN(Cc2ccc(F)cc2)[C@H]2CS(=O)(=O)C[C@H]21", "Percent Effect": 11.26}
{"smiles": "OCc1cccc(CNCc2cccc3c2OCCO3)c1", "Percent Effect": 91.71}
{"smiles": "CCN(CC(=O)NC)C(=O)c1cc(-c2cccc(Cl)c2)no1", "Percent Effect": -2.874}
{"smiles": "CN1CC(=O)N(c2cccc(F)c2)CC12CCN(Cc1nccs1)C2.O=C(O)C(F)(F)F.O=C(O)C(F)(F)F", "note": "(stereo unspecified)", "Percent Effect": -3.054}
{"smiles": "O=C(NCCc1ccccn1)NC1CCN(c2ncccn2)CC1", "Percent Effect": 4.674}
{"smiles": "CC1(C)CN(CC(F)(F)F)CCN1CC(N)=O", "Percent Effect": 0.007489}
{"smiles": "COCCN1C[C@H]2CN(Cc3cccc(OC)c3)CCN2C1=O", "Percent Effect": -3.935}
{"smiles": "Cc1cc(C)cc(CN2CCN(C(=O)COCC3CCCO3)CC2=O)c1", "note": "(stereo unspecified)", "Percent Effect": -14.3}
{"smiles": "CN(CC(=O)N1CCCC1c1noc(C2CC2)n1)S(C)(=O)=O", "note": "(stereo unspecified)", "Percent Effect": -4.579}
{"smiles": "Cc1cccc(COC[C@@]23CCC[C@@H]2CN(C(=O)Cc2ccco2)C3)n1", "Percent Effect": 13.36}
{"smiles": "Cc1cccc(CN2CC3(CCN(C(N)=O)CC3)OCC2=O)n1", "Percent Effect": 101.1}
{"smiles": "O=C1CC(NS(=O)(=O)c2cccc(F)c2)CN1", "note": "(stereo unspecified)", "Percent Effect": 126.5}
{"smiles": "CS(=O)(=O)Cc1cc(Cl)c2c(c1)OCCCO2", "Percent Effect": 18.55}
{"smiles": "Cc1nn(C)c(C)c1NC(=O)CCn1ncc2c(C)cccc21", "Percent Effect": -5.64}
{"smiles": "O=C1NCC[C@]12CN(Cc1ccco1)C[C@H]2c1ccccc1", "Percent Effect": 13.69}
{"smiles": "COC(=O)c1ccc(NC(C)c2ccc3c(c2)CC(=O)N3)nn1", "note": "(stereo unspecified)", "Percent Effect": 83.43}
{"smiles": "CC(C)c1nnc(NC(=O)Cc2ccc(F)cc2)[nH]1", "Percent Effect": -66.88}
{"smiles": "Cn1cccc1C(=O)N1CC[C@H]2[C@H]1CCN2CC1CCOCC1.O=C(O)C(F)(F)F", "Percent Effect": -12.52}
{"smiles": "Cc1c[nH]nc1C1CCN(c2cnccn2)C1", "note": "(stereo unspecified)", "Percent Effect": 87.37}
{"smiles": "Cc1noc(C)c1CNC(C)c1ccc(S(=O)(=O)N(C)C)cc1", "note": "(stereo unspecified)", "Percent Effect": -12.9}
{"smiles": "O=C(O)C(F)(F)F.O=C1COC2(CCN(c3ncccn3)CC2)CN1", "Percent Effect": 1.956}
{"smiles": "Cn1cccc1C(=O)N[C@@H]1CN(Cc2cccs2)[C@@H]2COC[C@@H]21.O=C(O)C(F)(F)F", "Percent Effect": -0.8834}
{"smiles": "CN(Cc1cccc2cccnc12)C1CCS(=O)(=O)C1.O=C(O)CC(O)(CC(=O)O)C(=O)O", "note": "(stereo unspecified)", "Percent Effect": 164.7}
{"smiles": "CC(c1cccc(Cl)c1)N1CCN(S(C)(=O)=O)CC1", "note": "(stereo unspecified)", "Percent Effect": 0.53}
{"smiles": "Cc1nc(S(=O)(=O)NCCC(=O)NCc2ccc(C#N)cc2)cn1C", "Percent Effect": -22.12}
{"smiles": "O=C(NCCOc1ccc(Cl)cc1)N1CCS(=O)(=O)CC1", "Percent Effect": 9.107}
{"smiles": "CCc1ccc(CN2CCN(Cc3ncc[nH]3)[C@H]3CS(=O)(=O)C[C@H]32)nc1", "Percent Effect": 8.56}
{"smiles": "CN(Cc1ccc([S+](C)[O-])cc1)c1ccc(Br)cn1", "note": "(stereo unspecified)", "Percent Effect": -27.32}
{"smiles": "CCNC(=O)NC1CN(CC(=O)NCc2ccccc2C)C[C@@H]1OC", "note": "(stereo partly specified)", "Percent Effect": -0.1158}
{"smiles": "CCC1CN(CC(=O)N2CCC2)CCN1CCOC", "note": "(stereo unspecified)", "Percent Effect": 4.498}
{"smiles": "CC(C)COC(C)C(=O)NCc1cc(F)cc(F)c1", "note": "(stereo unspecified)", "Percent Effect": -4.135}
{"smiles": "COCC(C)(C#N)NC(=O)COc1ccccc1Br", "note": "(stereo unspecified)", "Percent Effect": -5.931}
{"smiles": "CCCN(C)c1ncc2c(n1)N(C)CCN(CC1CC1)C2=O", "Percent Effect": 98.31}
{"smiles": "O=C(CCNCc1cccc(O)c1)N1CCc2sccc2C1", "Percent Effect": 2.464}
{"smiles": "CCn1ccc(NC(=O)CCc2c(C)nn(C)c2C)n1", "Percent Effect": 89.06}
{"smiles": "COc1ccc(CN[C@H]2CC[C@@]3(CCC(=O)N3)CC2)cc1.O=C(O)C(F)(F)F", "Percent Effect": 13.86}
{"smiles": "COc1ccccc1NCC(=O)NCc1cc[nH]n1", "Percent Effect": 15.35}
{"smiles": "CN1CC(C(=O)NCCc2ccn(-c3ccc(F)cc3)n2)CC1=O", "note": "(stereo unspecified)", "Percent Effect": -45.08}
{"smiles": "CCn1nc(C)c2ccn(CC(=O)NCCN3CCCCC3)c(=O)c21", "Percent Effect": 109.9}
{"smiles": "Cn1cc(N2CCC(NC(=O)c3c(F)cccc3Cl)C2=O)cn1", "note": "(stereo unspecified)", "Percent Effect": -23.29}
{"smiles": "NC(=O)CN1CCC(C(=O)NCc2nc(-c3ccc(F)cc3)cs2)CC1", "Percent Effect": 0.3881}
{"smiles": "CSc1nccn1-c1cccc(C(=O)NCC2CC2)c1", "Percent Effect": -0.4347}
{"smiles": "Cc1ccccc1Oc1ncccc1CNS(=O)(=O)N(C)C", "Percent Effect": -17.53}
{"smiles": "Cc1cccc(NC(=O)c2[nH]nc(C(C)C)c2Br)n1", "Percent Effect": 122.8}
{"smiles": "CN1CCN(C)C2(CCN(Cc3ccsc3)CC2)C1=O.O=C(O)C(F)(F)F", "Percent Effect": 105.2}
{"smiles": "Cc1nc(C(NC(=O)c2cc(C(C)C)[nH]n2)c2ccccc2)n[nH]1", "note": "(stereo unspecified)", "Percent Effect": -6.911}
{"smiles": "Cc1nc(CN2CCCC(CCc3ccccc3F)C2)c[nH]1", "note": "(stereo unspecified)", "Percent Effect": 15.72}
{"smiles": "COc1ccc(S(=O)(=O)NCCC(O)c2ccccc2)c(C)c1", "note": "(stereo unspecified)", "Percent Effect": 8.858}
{"smiles": "COc1ccccc1OCC(=O)NS(=O)(=O)c1cc(F)ccc1F", "Percent Effect": -8.021}
{"smiles": "Cc1ccccc1-c1cc(CC2(C(=O)O)CCOCC2)on1", "Percent Effect": 97.16}
{"smiles": "CCOc1ccc(CNCc2ccc(C(=O)NC)cc2)cc1OCC", "Percent Effect": -3.882}
{"smiles": "COc1ncc(C(=O)NCc2ccccc2)cn1", "Percent Effect": -10.01}
{"smiles": "Cc1ccc(C(=O)N2CCSCC2)cc1NC(=O)NCC1CCC1", "Percent Effect": -32.66}
{"smiles": "O=C(C1CCN(c2ncnc3cccc(F)c23)CC1)N1CCCC1", "Percent Effect": -3.07}
{"smiles": "CCC(=O)NC1CCCN(Cn2nc(C(C)(C)C)ccc2=O)C1", "note": "(stereo unspecified)", "Percent Effect": -0.4021}
{"smiles": "COc1ncc(CN2C[C@@H]3CC[C@@](O)(c4ccc(C)cn4)[C@@H]3C2)cn1.O=C(O)CC(O)(CC(=O)O)C(=O)O", "Percent Effect": 114.7}
{"smiles": "O=C1CSc2ccccc2N1Cc1noc(C2CCCO2)n1", "note": "(stereo unspecified)", "Percent Effect": 108.8}
{"smiles": "COc1ncc(Cl)c(NCc2ccc(C(=O)N(C)C)cc2)n1", "Percent Effect": -9.459}
{"smiles": "Cn1cccc1C(=O)N1CCc2ccc(=O)n(C)c2CC1", "Percent Effect": 85.33}
